# In the supplement of paper PMC8728848:
# This excerpt belongs to a sample that is enriched for the strongest signals.
# B1: AAL (Aleuria aurantia), P18891 (protein)
# chain: PTEFLYTSKIAAISWAATGGRQQRVYFQDLNGKIREAQRGGDNPWTGGSSQNVIGEAKLFSPLAAVTWKSAQGIQIRVYCVNKDNILSEFVYDGSKWITGQLGSVGVKVGSNSKLAALQWGGSESAPPNIRVYYQKSNGSGSSIHEYVWSGKWTAGASFGSTVPGTGIGATAIGPGRLRIYYQATDNKIREHCWDSNSWYVGGFSASASAGVSIAAISWGSTPNIRVYWQKGREELYEAAYGGSWNTPGQIKDASRPTPSLPDTFIAANSSGNIDISVFFQASGVSLQQWQWISGKGWSIGAVVPTGTPAGW
# B2: Gal 9 (Canis lupus) (protein)
# chain: MAFSSSQPPYLSPGVPFSGKIQGGLQDGLKITINGTILYCNGTRFAVNFHSGHSDSDIAFHFNPRFEEGGYVVCNTKQKGSWGSEERKMQMPFQMGNPFELCFMVNSCDFKVTVNGSHFTQYSHRVPFHYVDTLSITGAVQLSYISFQSPGVWQSSSAPITQTVIHTVQTTPGQPFPNPIIPPTAYPTPTYPMPFFTSIPGGLYPSKSIIVSGTVLPGAKRFHINLRSGNDIAFHLNPRFNENTVVRNMQINNSWGSEERSLPRKMPFVQGQSFSVWIMCEGHCFKVAVDGEHLFEYYHRLKNLLAINNMEVAGDVQLTHVQT
# What was measured:
# Assay in all cases: glycan array binding signal (z-score within array); higher = stronger binding
# Conditions in all cases: glycan notation: IUPAC condensed, linker removed
# [1] = biological target: Fuc(a1-2)Gal(b1-3)GlcNAc(b1-2)Man(a1-3)[Fuc(a1-2)Gal(b1-3)GlcNAc(b1-2)Man(a1-6)]Man(b1-4)GlcNAc(b1-4)[Fuc(a1-6)]GlcNAc
# How it was run: (§1)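 The Consortium for Functional Glycomics database supplied 3228 glycan arrays, of which those lacking an available protein sequence were dropped. The binding signal, a within-array Z-score, was averaged across arrays of the same protein sequence and across linkers. Negative scores can be read as non-binding.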
# Fuc(a1-2)Gal(b1-4)Glc6S = biological target: Fuc(a1-2)Gal(b1-4)Glc6S
# How it was run: as §1
# [2] = biological target: Fuc(a1-2)Gal(b1-4)GlcNAc(b1-3)Gal(b1-4)GlcNAc(b1-3)Gal(b1-4)GlcNAc
# How it was run: as §1
# [3] = biological target: Fuc(a1-2)Gal(b1-4)GlcNAc6S
# How it was run: as §1
# [4] = biological target: Fuc(a1-2)Gal(b1-4)[Fuc(a1-3)]GlcNAc
# How it was run: as §1
# [5] = biological target: Fuc(a1-2)Gal(b1-4)[Fuc(a1-3)]GlcNAc(b1-3)Gal(b1-4)[Fuc(a1-3)]GlcNAc(b1-3)Gal(b1-4)[Fuc(a1-3)]GlcNAc
# How it was run: as §1
# [6] = biological target: Fuc(a1-2)Gal6S(b1-4)GlcNAc
# How it was run: as §1
# [7] = biological target: Fuc(a1-2)[Gal(a1-3)]Gal(b1-3)GlcNAc(b1-2)Man(a1-3)[Fuc(a1-2)[Gal(a1-3)]Gal(b1-3)GlcNAc(b1-2)Man(a1-6)]Man(b1-4)GlcNAc(b1-4)GlcNAc
# How it was run: as §1
# Fuc(a1-3)GlcNAc = biological target: Fuc(a1-3)GlcNAc
# How it was run: as §1
# [8] = biological target: Fuc(a1-3)[Gal3S(b1-4)]GlcNAc
# How it was run: as §1
# Fuc(a1-4)GlcNAc = biological target: Fuc(a1-4)GlcNAc
# How it was run: as §1
# [9] = biological target: Gal(a1-3)Gal(b1-4)[Fuc(a1-3)]GalNAc
# How it was run: as §1
# Gal(a1-4)GlcNAc = biological target: Gal(a1-4)GlcNAc
# How it was run: as §1
# [10] = biological target: Gal(b1-3)GlcNAc(b1-3)Gal(b1-4)[Fuc(a1-3)]GlcNAc(b1-6)[Gal(b1-3)GlcNAc(b1-3)]Gal(b1-4)Glc
# How it was run: as §1
# [11] = biological target: Gal(b1-3)GlcNAc(b1-3)GalNAc
# How it was run: as §1
# [12] = biological target: Gal(b1-3)[GlcNAc(b1-6)]GlcNAc
# How it was run: as §1
# [13] = biological target: Gal(b1-4)GlcNAc(b1-2)[Gal(b1-4)GlcNAc(b1-4)]Man(a1-3)[GlcNAc(b1-4)][Gal(b1-4)GlcNAc(b1-2)Man(a1-6)]Man(b1-4)GlcNAc(b1-4)GlcNAc
# How it was run: as §1
# [14] = biological target: Gal(b1-4)GlcNAc(b1-3)Gal(b1-4)[Fuc(a1-3)GlcNAc(b1-6)]Gal(b1-4)Glc
# How it was run: as §1
# Glc(b1-4)Glc = biological target: Glc(b1-4)Glc
# How it was run: as §1
# [15] = biological target: GlcNAc(a1-3)Gal(b1-4)GlcNAc
# How it was run: as §1
# GlcNAc(b1-3)Gal = biological target: GlcNAc(b1-3)Gal
# How it was run: as §1
# [16] = biological target: GlcNAc(b1-3)Gal(b1-3)GalNAc
# How it was run: as §1
# [17] = biological target: GlcNAc(b1-3)[GlcNAc(b1-6)]Gal(b1-4)GlcNAc
# How it was run: as §1
# [18] = biological target: GlcNAc(b1-3)[GlcNAc(b1-6)]GlcNAc(b1-4)GlcNAc
# How it was run: as §1
# [19] = biological target: GlcNAc(b1-4)Gal(b1-4)GlcNAc
# How it was run: as §1
# [20] = biological target: GlcNAc6S(b1-3)Gal(b1-4)GlcNAc
# How it was run: as §1
# [21] = biological target: Neu5Ac(a2-3)Gal(b1-3)GlcNAc6S
# How it was run: as §1
# [22] = biological target: Neu5Ac(a2-3)Gal(b1-3)[Fuc(a1-4)]GlcNAc
# How it was run: as §1
# [23] = biological target: Neu5Ac(a2-3)Gal(b1-4)GlcNAc(b1-6)[Gal(b1-3)]GalNAc
# How it was run: as §1
# [24] = biological target: Neu5Ac(a2-3)Gal6S(b1-4)GlcNAc
# How it was run: as §1
# Neu5Ac(a2-3)GalNAc = biological target: Neu5Ac(a2-3)GalNAc
# How it was run: as §1
# [25] = biological target: Neu5Ac(a2-3)[Neu5Ac(a2-6)]GalNAc
# How it was run: as §1
# [26] = biological target: Neu5Ac(a2-6)Gal(b1-4)GlcNAc(b1-2)Man(a1-6)[GlcNAc(b1-2)Man(a1-3)]Man(b1-4)GlcNAc(b1-4)GlcNAc
# How it was run: as §1
# [27] = biological target: Neu5Ac(a2-8)Neu5Ac(a2-3)[GalNAc(b1-4)]Gal(b1-4)Glc
# How it was run: as §1
# [28] = biological target: Neu5Ac(a2-8)Neu5Ac(a2-8)Neu5Ac
# How it was run: as §1
# [29] = biological target: Neu5Ac(a2-3)Gal(b1-4)[Fuc(a1-3)]GlcNAc(b1-3)Gal
# How it was run: as §1
# [30] = biological target: Neu5Ac(a2-6)Gal(b1-4)GlcNAc(b1-3)GalNAc
# How it was run: as §1
# [31] = biological target: Neu5Ac(a2-6)GalNAc(b1-4)GlcNAc
# How it was run: as §1
# [32] = biological target: Neu5Ac(a2-8)Neu5Ac(a2-3)[Gal(b1-3)GalNAc(b1-4)]Gal(b1-4)Glc
# How it was run: as §1
# [33] = biological target: Neu5Ac(a2-8)Neu5Ac(a2-8)Neu5Ac(a2-8)Neu5Ac(a2-3)[GalNAc(b1-4)]Gal(b1-4)Glc
# How it was run: as §1
# [34] = biological target: Neu5Ac(b2-6)Gal(b1-4)GlcNAc
# How it was run: as §1
# [35] = biological target: Neu5Gc(a2-3)Gal(b1-3)GlcNAc
# How it was run: as §1
binder,measurement,setting,value
B1,glycan array binding signal (z-score),[1],-0.012
same,glycan array binding signal (z-score),Fuc(a1-2)Gal(b1-4)Glc6S,3.52
same,glycan array binding signal (z-score),[2],3.03
same,glycan array binding signal (z-score),[3],2.6
same,glycan array binding signal (z-score),[4],2.51
same,glycan array binding signal (z-score),[5],2.68
same,glycan array binding signal (z-score),[6],2.6
same,glycan array binding signal (z-score),[7],-0.407
same,glycan array binding signal (z-score),Fuc(a1-3)GlcNAc,2.85
same,glycan array binding signal (z-score),[8],1.76
same,glycan array binding signal (z-score),Fuc(a1-4)GlcNAc,1.99
same,glycan array binding signal (z-score),[9],2.52
same,glycan array binding signal (z-score),Gal(a1-4)GlcNAc,-0.498
same,glycan array binding signal (z-score),[10],0.584
same,glycan array binding signal (z-score),[11],-0.414
same,glycan array binding signal (z-score),[12],-0.62
same,glycan array binding signal (z-score),[13],-0.348
same,glycan array binding signal (z-score),[14],0.521
same,glycan array binding signal (z-score),Glc(b1-4)Glc,-0.525
same,glycan array binding signal (z-score),[15],-0.512
same,glycan array binding signal (z-score),GlcNAc(b1-3)Gal,-0.501
same,glycan array binding signal (z-score),[16],-0.515
same,glycan array binding signal (z-score),[17],-0.514
same,glycan array binding signal (z-score),[18],-0.567
same,glycan array binding signal (z-score),[19],-0.525
same,glycan array binding signal (z-score),[20],-0.391
same,glycan array binding signal (z-score),[21],-0.493
same,glycan array binding signal (z-score),[22],1.33
same,glycan array binding signal (z-score),[23],-0.444
same,glycan array binding signal (z-score),[24],1.5
same,glycan array binding signal (z-score),Neu5Ac(a2-3)GalNAc,-0.531
same,glycan array binding signal (z-score),[25],-0.551
same,glycan array binding signal (z-score),[26],-0.423
same,glycan array binding signal (z-score),[27],-0.499
same,glycan array binding signal (z-score),[28],-0.526
B2,glycan array binding signal (z-score),[29],-0.343
same,glycan array binding signal (z-score),[30],-0.178
same,glycan array binding signal (z-score),[31],-0.345
same,glycan array binding signal (z-score),[32],-0.302
same,glycan array binding signal (z-score),[33],-0.331
same,glycan array binding signal (z-score),[34],-0.331
same,glycan array binding signal (z-score),[35],0.216
